Test results: PubChem BioAssay (NCATS)
Records with an inconclusive call do not appear. Active and inactive are the calls of the source. The call rests on the fitted dose curve; in most records, active means well fitted curve in the direction sought with a large enough effect; inconclusive means small, poorly fitted or top-dose-only effect, or another doubt; inactive means no such curve, though single readings can be large; an effect the other way counts as inactive or inconclusive.

Tests used:
[1] = target: Luciferin 4-monooxygenase (Photinus pyralis) (UniProt P08659); test: Biochemical firefly luciferase enzyme assay for NPC (AID 624030);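 further: purified P. pyralis luciferase at 10 nM with luciferin and ATP substrate; 0% = DMSO and -100% = full luciferase inhibition by PTC124 control; nearly all actives have a fitted effect of over 70% in size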
Luciferin 4-monooxygenase (Photinus pyralis), sequence (P08659 whole entry, looked up): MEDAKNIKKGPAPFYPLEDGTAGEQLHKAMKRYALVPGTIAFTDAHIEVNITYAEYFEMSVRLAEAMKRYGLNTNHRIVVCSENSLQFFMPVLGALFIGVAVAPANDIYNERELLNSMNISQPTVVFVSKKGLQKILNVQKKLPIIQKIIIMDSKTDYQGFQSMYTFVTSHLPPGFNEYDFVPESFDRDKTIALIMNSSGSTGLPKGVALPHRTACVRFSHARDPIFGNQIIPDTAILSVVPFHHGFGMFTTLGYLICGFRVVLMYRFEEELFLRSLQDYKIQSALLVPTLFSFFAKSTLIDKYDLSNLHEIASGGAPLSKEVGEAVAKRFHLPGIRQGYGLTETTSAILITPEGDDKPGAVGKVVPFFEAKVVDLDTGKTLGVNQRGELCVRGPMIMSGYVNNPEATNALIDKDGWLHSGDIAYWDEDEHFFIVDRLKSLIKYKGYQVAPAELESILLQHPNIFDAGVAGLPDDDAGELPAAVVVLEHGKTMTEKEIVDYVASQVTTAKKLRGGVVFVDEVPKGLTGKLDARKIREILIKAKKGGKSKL
Procedure, shortened: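 Direct inhibition of firefly luciferase enzyme (10 nM final, 50 mM Tris Acetate) assessed by luminescence within 5 minutes. Percent activity scaled between DMSO and PTC124 positive control, with concentration-effect curves classified by fit quality and response.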

[2] = qHTS Assay for Identifying Gametocytocidal Compounds (AID 743244);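 further: on the % scale 0 is the no-effect control and ±100 the full control effect; actives lower the fluorescent signal which means gametocytes are killed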; conditions: P. falciparum 3D7 stage III-V gametocytes, alamarBlue, 72 h; max response: active compounds read low
Procedure, shortened: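 Fluorescence at Ex 525/Em 598 nm, recorded 24 h after alamarBlue addition, reports residual metabolic activity of 3D7 gametocytes (stages III–V) following 72 h compound exposure at 37 °C, 5% CO2.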

[3] = P-glycoprotein substrates identified in KB-8-5-11 adenocarcinoma cell line, qHTS therapeutic library screen (AID 1346987); further: on the % scale 0 is the no-effect control and ±100 the full control effect; nearly all actives have a fitted effect of over 65% in size
Procedure, shortened: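 KB-8-5-11: colchicine-selected sub-line of KB-3-1 over-expressing P-gp; assay medium lacked colchicine. 72 h drug exposure at 37 degree C, CellTiter-Glo.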

[4] = Drug repurposing screens with cells derived from glioblastoma tumor samples (AID 1345199); conditions: GBM patient neurospheres viability, ATP luminescence, 48 h; Potency: tumour line A; series mostly up to 45.9 µM; further: on the % scale 0 is the no-effect control and ±100 the full control effect; nearly all actives have a fitted effect of over 40% in size
Procedure, shortened: (§1)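 Four patient lines of CD133+ GBM neurospheres were screened at several concentrations; hits were retested in those lines plus three slower-growing GBM lines, using 48-hour treatment and ATP-based viability.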

astro = test: as above; conditions: viability, ATP luminescence, 48 h; series mostly up to 45.9 µM
Procedure, shortened: as §1

C/C=C(\CC)C(=O)NC(N)=O
inactive: Potency [1] | max response [2] -0.86% | Potency [3] | Potency [4] | Potency (astro)

C[C@@H]1[C@H]2Cc3ccc(O)cc3[C@]1(C)CCN2C
inactive: max response [2] -6.63% | Potency [3] | Potency [4] | Potency (astro)
